Source: PubChem (National Center for Advancing Translational Sciences (NCATS))
An excerpt weighted towards active compounds, which were near 2.3% of everything screened.
GLS inh – qHTS for Inhibitors of Glutaminase (GLS). actives 0.21% (n = 410,000). Potency, µM (top dose mostly 45.5 µM), inactives show top-dose activity change, negative = inhibition, usual class: inhibitors. AID 624170, 2012. GLS enzymatic activity, qHTS titration. Glutaminase kidney isoform, mitochondrial (Homo sapiens), O94925; note: % is set by controls: 0 for no effect and ±100 for the full control effect
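hKGA in 45 mM KH2PO4 (pH 8.2), 0.02% Tween-20 with compound, then 1mM L-Glutamine (stock as added) plus glutamate oxidase/HRP/Amplex red coupling mix. Fluorescence read initially and after 30 min at RT; signal change reflects glutamate formation.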
PTHR1 ag – qHTS for PTHR1 Agonists: Primary Screen; Potency, µM (titrated, usually from 115 µM), without a hit: at the top dose activation, actives largely listed as activators; actives 0.075% (n = 410,000); HEK293 GP2 PTHR1 cells, GloSensor cAMP luminescence, 1 h; Parathyroid hormone/parathyroid hormone-related peptide receptor (Homo sapiens), Q03431; AID 743266, 2014; note: nearly all actives have a fitted effect of over 55% in size
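HEK-293-derived GP2 cells expressing PTHR1 and a GloSensor cAMP reporter, 3,000/well, plated overnight, given luciferin plus IBMX (each 0.5 mM as added) for 1 h at 37 °C, then compound for 1 h at 37 °C. Luminescence was read after 15 min at room temperature.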
GLP-1R agonist – qHTS of GLP-1 Receptor Agonists; HEK293 GLP-1R CRE-luciferase, luminescence, 4-6 h; cells express a hypersensitive GLP-1R form; Potency, µM (doses to about 45.6 µM), for the others: at the top dose activation, actives largely listed as activators; AID 624172, 2012; actives 0.007% (n = 380,000); note: % of control where 0% means no effect
Glioma ERSR ind – qHTS for Inducers of the Endoplasmic Reticulum Stress Response (ERSR) in Human Glioma: qHTS; U87-MG GRP78 promoter luciferase reporter, 16 h; Potency, µM, for the others: top-dose activation, hits mostly activators; actives 0.02% (n = 420,000); note: series mostly up to about 76 µM; % of control where 0% means no effect; nearly all actives have a fitted effect of over 35% in size
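Stably transfected U87-MG human glioma cells carrying a GRP78-based luminescent sensor were seeded at 1000 cells/well, pin-dosed with compounds and incubated 16 h. Luciferase reagent was then added, and end-point luminescence was read after 10 min at room temperature.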
GLP-1R inv ag – qHTS of GLP-1 Receptor Inverse Agonists (Inhibition Mode); actives 1.6% (n = 410,000); Potency, µM (highest dose often 38.3 µM), without a hit: at the top dose activity change, negative = inhibition, hits mostly inhibitors; HEK293 GLP-1R CRE-luciferase, luminescence, 24 h; GLP-1R form is constitutively active; AID 624417, 2012; note: % is set by controls: 0 for no effect and ±100 for the full control effect; nearly all actives have a fitted effect of over 55% in size
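Cells are plated, allowed 12 hours at 37 deg C, then treated with compounds for 24 hr before luciferase detection reagent is added and luminescence is read after 12 min at room temperature. The HEK293 line carries constitutively active GLP-1R with a cAMP-responsive reporter.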
12-LOX inh – Primary qHTS assay for inhibitors of human arachidonate 12S-lipoxygenase (ALOX12): Round 2; Polyunsaturated fatty acid lipoxygenase ALOX12 (Homo sapiens), P18054; purified 12hLO, xylenol orange hydroperoxide absorbance; Potency, µM (titrated, usually from 108 µM), without a hit: at the top dose activity change, negative = inhibition, usual class: inhibitors; actives 1.1% (n = 580,000); note: % is set by controls: 0 for no effect and ±100 for the full control effect
Target sequence (P18054 whole entry, looked up): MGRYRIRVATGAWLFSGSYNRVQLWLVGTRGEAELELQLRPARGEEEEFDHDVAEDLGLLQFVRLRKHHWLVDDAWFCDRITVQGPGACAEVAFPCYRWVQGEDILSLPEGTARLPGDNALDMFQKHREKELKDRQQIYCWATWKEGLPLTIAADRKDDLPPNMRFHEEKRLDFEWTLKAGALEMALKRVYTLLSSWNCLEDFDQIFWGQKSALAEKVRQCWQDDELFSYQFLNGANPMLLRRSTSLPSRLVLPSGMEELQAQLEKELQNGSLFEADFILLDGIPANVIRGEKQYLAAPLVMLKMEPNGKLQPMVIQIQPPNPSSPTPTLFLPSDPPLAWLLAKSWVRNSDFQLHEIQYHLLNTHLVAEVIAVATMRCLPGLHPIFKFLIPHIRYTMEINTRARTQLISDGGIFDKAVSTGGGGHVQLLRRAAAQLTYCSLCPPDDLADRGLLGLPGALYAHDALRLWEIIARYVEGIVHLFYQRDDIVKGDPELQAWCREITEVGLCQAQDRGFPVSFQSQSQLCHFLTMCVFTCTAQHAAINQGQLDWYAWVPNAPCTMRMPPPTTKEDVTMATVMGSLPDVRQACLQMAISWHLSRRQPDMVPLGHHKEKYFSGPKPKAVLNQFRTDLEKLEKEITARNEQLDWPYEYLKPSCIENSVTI
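Purified human 12hLO at 150 nM in 25 mM Hepes, 0.01% Triton X-100, pH 7.0, preincubated 15 min at room temperature with compound. Reaction started with 40 uM arachidonic acid, 30 min at room temperature. Hydroperoxide measured by Fe-xylenol orange, 573/405 nm absorbance ratio.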
* marks the source's active call; other numbers are inactive results; i = inactive; u = inconclusive; x = no result shown; ! = not active in a repeat; [ ] = another dose, or the depositor's remark. Calls come from the whole dose curve; as a rule, active = well fitted curve in the direction sought with a large enough effect; inconclusive = small, poorly fitted or top-dose-only effect, or another doubt; inactive = no such curve, though single readings can be large; an effect the other way counts as inactive or inconclusive. Potency is the fitted concentration of half-maximal effect.

SMILES	GLS inh	PTHR1 ag	GLP-1R agonist	Glioma ERSR ind	GLP-1R inv ag	12-LOX inh
Cc1cccc(C)c1Nc1n[nH]c(=S)s1	-19%	i	0%	-2%	4%	u
CC1CN(CCOc2ccc(Cl)c(Cl)c2)CC(C)O1 (configuration not stated)	-2%	-9%	6%	3%	-24%	0.45µM*
COc1cc(/C=C(\C#N)c2nc3ccccc3s2)cc([N+](=O)[O-])c1O	-18%	-19%	1%	-1%	-1%	u
S=C1NCCc2ccc(Cl)cc2C1c1ccccc1 (configuration not stated)	9%	i	-6%	-5%	11µM*	u
CCC(C)Sc1ccc(-c2nc3cc(C)ccn3c2NC2CCCCC2)cc1 (configuration not stated)	-9%	i	0%	-3%	10µM*!	35µM*!
CC1=C(O)C(=O)CO1	x	x	x	x	x	25µM*
Cc1[nH]c2ccccc2c1C1=NNC(=Nc2ccc(F)cc2)SC1	10%	-13%	-2%	-1%	11µM*	u
COC(=O)C1=C(C)NC(=O)/C1=C\c1cc(C)n(-c2cc(C)cc(C)c2)c1C	0%	-8%[57.5 µM]	0%	-8%	u	40µM*
Fc1ccc2nc(CO[C@H]3CN(Cc4ccc5ccccc5n4)C[C@H]3F)[nH]c2c1	x	x	x	x	x	117%[176 µM]
CC(C)CNC(=S)Nc1ccc(Oc2ccccc2)cc1	-1%	-37%	7%	-2%	11µM*	u
O=C(NC(=S)Nc1ccc2c(c1)OCCO2)c1ccccc1	30%	-15%[57.5 µM]	-9%	7%	u	u
Cc1oc(-c2ccccc2Cl)nc1CS(=O)(=O)CC(=O)NC(C)CCc1ccccc1 (configuration not stated)	-2%	-94%	-3%	-2%	10µM*	-13%
CC(C(=O)Nc1ccc2c(c1)OCO2)N(C)CC(=O)Nc1ccc(Cl)cc1 (configuration not stated)	1%	i	8%	-7%	u	u
Cc1ccccc1-n1c(=O)/c(=C\c2ccco2)s/c1=C(/C#N)C(=O)Nc1ccccc1	-13%	-2%	-10%	-3%	7%	35µM*
COc1ccc(OCCCC(=O)Nc2cc(S(=O)(=O)N3CCCCC3)ccc2OC)cc1	6%	16%	4%	0%	-38%	134%
O=C1OCCN1C(=O)[C@H]1[C@H](c2ccc([N+](=O)[O-])cc2)C(c2ccccc2)=NN1c1ccc(Br)cc1	-2%	i	-2%	-3%	3.5µM*	-16%
Oc1c(Cl)cc(Cl)cc1/C=N/NC(=S)NC1CC2C=CC1C2 (configuration not stated)	27%	-22%	10%	-1%	u	u
O=C1CCCN1CCCNCC1CCCCC1	x	x	x	x	x	47%
Cc1ccccc1CNC(=O)c1c(C)oc2c1C1=NCCN1C=N2	4µM*	u	x	-3%	12%	-10%
Cc1cccc(-c2ocnc2C(=O)NCCc2ccccc2C)c1	x	x	x	x	x	6%
Cc1cccc(N2CCN(C(=O)c3ccc(S(=O)(=O)N(C)c4ccccc4)cc3)CC2)c1C	25%	-87%	3%	-2%	1µM*	-17%
CC(C)NC(=O)CNC(=O)c1cc(-c2ccc(F)cc2)nc2ccccc12	x	x	x	x	x	-5%
Cc1ccc(/C=N/Nc2cc(C)nc(N3CCOCC3)n2)cc1	-6%	-17%	2%	1%	10%	0%
CC(C)(C)C1CCC2(CC1)C(C#N)=C(SCC(=O)NC1CCCCC1)NC(=O)C2C#N (configuration not stated)	4%	-12%[57.5 µM]	-2%	-3%	8.9µM*	-13%
S=C(NCc1ccco1)Nc1cccc(Cl)c1	21%	0%[57.5 µM]	0%	2%	8.9µM*	u
SMILES	GLS inh	PTHR1 ag	GLP-1R agonist	Glioma ERSR ind	GLP-1R inv ag	12-LOX inh
Cc1[nH]c2ccc(-c3n[nH]c(=S)n3C)cc2c1C	11%	i	6%	-1%	16%	u
Cc1ccc(C)c(Nc2cc(C)nc3ccccc23)c1	14%	i	-6%	-4%	7.1µM*	0%
O=c1c2ccccc2sn1-c1ccc(S(=O)(=O)N2CCCCC2)cc1	95%	-16%[57.5 µM]	-1%	1%	-3%	u
Cc1nn(CCc2nc(-c3ccccc3)cs2)c2[nH]c(=O)cc(C(F)(F)F)c12	x	x	x	x	x	7.1µM*
O=C(Nc1cccc(Cl)c1)C1C2CCC3C(CCC21)C3(Cl)Cl (configuration not stated)	1%	-21%	-9%	-4%	5.6µM*	-33%
Cc1ccc(C(=O)NC(=S)NCc2ccco2)cc1	-5%	i	4%	4%	-26%	u
CCC(=O)NC(c1cccs1)c1cc([N+](=O)[O-])c2cccnc2c1O (configuration not stated)	11%	i	-19%	-1%	-21%	3.5µM*
CCCCn1c(=O)[nH]c(=O)c2c1nc(COC(=O)C1CCCCC1)n2CC	x	x	x	x	x	-24%
Brc1ccc(CSc2nc3ccccc3s2)cc1	x	x	x	x	x	-1%
S=c1[nH]nc(-c2cc(-c3ccccc3)n[nH]2)n1/N=C/C=C/c1ccco1	4µM*	i	0%	0%	123%	40µM*
CCCN1CNC(=S)N(c2ccc(C(=O)OCC)cc2)C1	6%	9%	4%	4%	2%	0%
CCN(CC)S(=O)(=O)c1cccc(C(=O)N[C@H](C(=O)NCc2ccccc2F)C(C)C)c1	3%	10%	-1%	-3%	u	3%
CC(C)(C)S(=O)N1Cc2cc(C(=O)N3CCOCC3)nc(-c3cccc(Br)c3)c2[C@H]1CCO (some centres not stated)	-1%	26%	0%	0%	31%	5µM*
CCc1ccc(NC(=O)CSc2nccn2-c2ccc(OC)cc2)cc1	-8%	-69%	x	0%	10µM*	u
CCOc1ccc(/C=C2/SC(=S)N(n3c(C)ccc3C)C2=O)cc1	4%	-78%	-13%	-2%	7.1µM*	-15%
